Screening data: PubChem BioAssay, several laboratories
The full list was thinned out, with hits kept by preference.
HIV RNase H inh-1: inhibitors of HIV-1 reverse transcriptase RNase H; RT-RNase H RNA/DNA duplex cleavage, fluorescence; hit rate 1.9% among 65,000; AID 565; inhibition, % at 10 µM; in the data active = inhibition above about 50%
RmlC RmlD mix: RmlC/RmlD inhibition, mixture screen | RmlC/RmlD coupled enzyme inhibition, 384-well mixture HTS | inhibition, % at 5.5 µM | hit rate 0.39% among 110,000 | AID 1532; in the data active = inhibition above about 30%, passing the limit was not always enough; inconclusive = no clear call, values can overlap the other calls
HIV RNase H inh-2: confirmation of HIV-1 reverse transcriptase RNase H inhibitors. Recombinant RT RNase H, fluorescent RNA/DNA duplex cleavage. shares compounds with HIV RNase H inh-1. hit rate 39% among 1,000. inhibition, % at 10 µM; in the data active = inhibition above about 48%; inconclusive = no clear call, values can overlap the other calls
* marks the source's active call; other numbers are inactive results; ? = inconclusive; . = no result shown.

SMILES	HIV RNase H inh-1	RmlC RmlD mix	HIV RNase H inh-2
Cc1cccc(-n2nc3c(c2NC(=O)CCC2CCCCC2)CS(=O)C3)c1C (centres undefined)	-1.0	-10.6	.
CCCc1nnc(NC(=O)Cn2c(=O)oc3ccccc32)s1	77.2*	.	-15.8
CCOc1ccc(S(=O)(=O)Nc2nc3ccc(OC)cc3s2)cc1	.	-20.3	.
O=C(NC1CCS(=O)(=O)C1)c1c(NC(=O)C2COc3ccccc3O2)sc2c1CCCC2 (centres undefined)	54.3*	2.3	70.0*
O=C(Nc1ccc(N2CCOCC2)cc1)Nc1cnsn1	66.8*	5.5	20.0
Cc1ccc(N2CSC3=C(C#N)C(c4cccs4)CC(=O)N3C2)cc1 (centres undefined)	.	6.3	.
CCOC(=O)N1CCC(NC(=O)CSc2cc(=O)n(C)c3ccc(Cl)cc23)CC1	-8.8	.	.
COc1cccc(OC)c1-c1nn2c(-c3cc(-c4ccccc4)n[nH]3)nnc2s1	89.1*	-5.5	65.7*
Cc1cccn2cc(-c3ccc(NC(=O)Cc4ccccc4)cc3)nc12	.	7.2	.
O=C(Nc1c(-c2ccccc2)nc2sccn12)c1ccccc1	3.4	-49.4	.
O=C(Nc1ccc2c(c1)nc1n2CCN(Cc2ccccc2)C1)NC1CCCCC1	.	24.0	.
CCCC[C@@H]1CN=C(N)N1CC(C)(C)C	.	2.6	.
Cc1ccc(NCc2nnc(SCC(=O)NCCc3ccccc3)n2C)cc1	-8.7	8.5	.
CCOC(=O)CN1C(=O)N[C@@H](c2cccc(C(F)(F)F)c2)C(C(=O)OC)=C1C	.	5.3	.
COc1ccc(C2=NOC(C)(c3nnc(-c4ccc(Cl)cc4)o3)C2)cc1 (centres undefined)	.	-21.9	.
CC(=O)C1=C(C)N=c2s/c(=C/c3ccc4c(c3)OCO4)c(=O)n2C1c1ccc(N(C)C)cc1 (centres undefined)	45.1	.	.
COc1ccc(-c2cc(C(=O)Nc3ccccc3SC)no2)cc1OC	91.2*	3.4	3.6
CS(=O)(=O)c1ccc(CNC(=O)C2(C(F)(F)F)C/C(=C\Cc3ccccc3)CCCO2)cc1 (centres undefined)	.	-8.7	.
CCOC(=O)Nc1nnc(CCc2ccccc2)s1	1.0	5.4	.
CN1C(C(=O)NCc2ccc(OC(F)(F)F)cc2)CC2Cn3c(nc4cc(Cl)c(Cl)cc43)C21 (centres undefined)	.	2.6	.
COc1ccc(-c2nc(C#N)c(N3CCOCC3)o2)cc1OC	-19.9	26.1	.
c1ccc(-c2nnc3sc(-c4csc5c4CCCC5)nn23)cc1	69.4*	-0.2	?
NC(=O)c1sc2nc(-c3ccco3)ccc2c1N	.	2.5	.
CCOC(=O)c1sc(Nc2ccccc2)nc1C	.	-13.2	.
CC(C(=O)Nc1ccc2c(c1)OCCO2)N1CCN(C(=O)c2ccco2)CC1 (centres undefined)	.	-6.9	.
SMILES	HIV RNase H inh-1	RmlC RmlD mix	HIV RNase H inh-2
COc1ccccc1-c1nnc(NC(=O)c2ccc(S(=O)(=O)N(C)C)cc2)o1	2.5	6.1	.
CNC(=O)N(c1ccccc1)c1ccccc1	-12.7	-15.7	.
CCCc1cc(C(=O)Nc2sc3c(c2C#N)CCC3)no1	60.6*	.	70.3*
CCO[C@H]1OC(C(=O)NCc2ccccc2)=C[C@@H](c2ccccc2)[C@@H]1CCCO	.	5.2	.
CC1CC(C)CN(CCCNC(=O)c2ccc3c(c2)NC(=O)C(N2CCCCC2)S3)C1 (centres undefined)	-0.7	-19.9	.
CCOC(=O)c1nn(-c2ccccc2C)c2nc(-c3ccc(C)cc3)c(C#N)c(=O)n12	.	8.4	.
CNC(=O)ON(C(=O)NC)C1N(C)C(=S)SC1(C)C (centres undefined)	25.1	8.6	.
Cc1cc(NC(=O)CSc2nc3cc4c(cc3c(=O)n2CCc2ccccc2)OCO4)no1	78.1*	10.8	71.0*
O=C(CSc1nnc(COc2ccc(Cl)cc2)o1)N1CCN(c2ccccc2)CC1	-0.2	-1.9	.
Cc1cc(C)cc(NC(=O)NCc2nnc(SCc3ccccc3)n2C)c1	82.3*	-13.7	46.7
CN=C(c1ccco1)n1c(=S)nc(-c2ccco2)n(C)c1=S	55.5*	8.3	?
COc1ccc(C(=O)Cn2nnc(-c3ccccc3NC(=O)c3ccco3)n2)cc1	-2.5	-11.2	.
Cc1cccc(C(=O)N(C)c2nnc(-c3ccncc3)s2)c1	-0.9	9.7	.
Cc1c(C(N)=O)sc2ncn(CC(=O)N3CCC(C)CC3)c(=O)c12	.	8.8	.
CC(C)C[C@H](NC(=O)c1nc[nH]c1C(=O)NCc1ccccc1)C(=O)OCc1ccccc1	.	2.9	.
CCOC(=O)c1c(N)sn(-c2ccccc2C)c1=S	92.0*	10.5	71.3*
Cc1ccc(-c2nc3ncccc3o2)cc1NC(=O)COc1ccccc1	.	-12.1	.
C=CCn1c(-c2c[nH]c3ccccc23)n[nH]c1=S	57.3*	2.9	16.0
CCS(=O)CCSc1nc2ccccc2s1 (centres undefined)	.	3.8	.
COc1ccc(N2C(=O)C3CCCN3C2c2ccc(C)o2)cc1 (centres undefined)	.	-9.3	.
COc1ccc2[nH]c3nc(SCc4nnc(-c5ccc(C)cc5)o4)nnc3c2c1	59.8*	8.8	8.0
Cc1noc(C)c1CSc1nnc2scc(-c3ccccc3)n12	63.1*	-2.3	16.2
Cc1cc(NC(=O)c2ccc(S(=O)(=O)N3CCOCC3)cc2)nc2c1c(=O)oc1ccccc12	41.0	.	.
CCOc1cccc(OCCCNCCCOC)c1	4.9	.	.
CCCCCOc1ccc(C2C(C(C)=O)=C(C)Nc3ncnn32)cc1OC (centres undefined)	64.2*	.	-10.0
SMILES	HIV RNase H inh-1	RmlC RmlD mix	HIV RNase H inh-2
COc1cccc2cc(-c3nnc(SCC(=O)Nc4cc(C(F)(F)F)ccc4Cl)n3N)oc12	63.7*	1.5	.
Cc1ccc(Oc2ccc(-c3nc(N)nc(N)n3)cc2)cc1C	.	-3.5	.
COCCNc1cc(C)nc2c(-c3ccccc3OC)c(C)nn12	-8.0	-1.1	.
Cc1sc(NC(=O)c2oc3ccccc3c2C)c(C#N)c1C	56.9*	3.6	82.7*
COc1cccc(C2c3c(oc4ccc(Cl)cc4c3=O)C(=O)N2c2cc(C)on2)c1OC (centres undefined)	50.4*	5.8	42.3
Cc1ccc(-n2nc(C)c3c2NC(=O)CSC3c2ccc3c(c2)OCO3)cc1 (centres undefined)	60.0*	-5.8	64.4*
CN1CCN(Cc2nc3c(c(=O)n(C)c(=O)n3C)n2CCc2ccccc2)CC1	-0.8	.	.
Cc1cc(Nc2cc(Cl)nc(Sc3ccc(NC(=O)C4CC4)cc3)n2)n[nH]1	.	-11.0	.
CCC1=C(OC(=O)N(CC)CC)N2C(=O)OC(=NCCOC)[C@]2(Cc2ccccc2)[C@H]2C1=CC[C@H]1C(=O)N(C)C(=O)[C@H]12	.	-3.8	.
Cn1cnnc1SCNC(=O)C(F)(F)F	-3.0	3.6	.
Cc1ccccc1-n1c(SC/C(O)=C(\C#N)c2nc3ccccc3[nH]2)nnc1-c1ccncc1	13.7	8.1	.
O=C(CCN1C(=O)c2ccccc2C1=O)Nc1ccc(F)cc1	-5.5	2.3	.
CCCC(=O)Nc1sc2c(c1C#N)CCCC2	5.5	-3.8	.
Cn1c(=O)[nH]c(=O)c2c1ncn2CCCc1ccccc1	-10.0	13.5	.
CC(C)(C)[C@H]1C=C(C(=O)N2CCN(Cc3ccc4c(c3)OCO4)CC2)O[C@@H](OCc2ccc(CO)cc2)C1	.	-10.4	.
Cc1oncc1C(=S)Nc1ccccc1	74.3*	-12.6	24.8
CN(C(=O)Nc1ccc(Cl)cc1Cl)[C@H]1c2cc(Br)ccc2OC[C@H]1CO	.	-10.6	.
CCCCOC(=O)CSCC(=O)Nc1cc(C)on1	70.9*	-9.7	5.2
